The target of assay [1] is Agonist Androgen Response Element (ARE), AR (gene 367) (UniProt P10275). Briefly: OT_AR_ARELUC_AG_1440: Odyssey Thera (OT) 24-hour CHO-K1 Luciferase Assay for Agonist Androgen Response Element (ARE) (AID 2283379). The procedure, abridged:
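Gain-of-signal reporter endpoint: cells (CHO-K1, hamster) are treated 24 h, luciferin/ATP reagent added, and luminescence compared with DMSO baseline.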

Assay [2] has as its target Estrogen receptor beta (Homo sapiens) (UniProt Q92731). Briefly: OT_ER_ERbERb_1440: Odyssey Thera (OT) 24-hour HEK293T Protein-Complementation Assay for Estrogen Receptor-beta/-beta Homodimer (AID 2283380).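 Further: scored as signal increase over DMSO baseline for both agonists and antagonists.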 The procedure, abridged:
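HEK293T cells stably expressing ER beta LBD (aa 310-547) homodimer fragment-complementation reporter, dosed 24 h. Cells formaldehyde-fixed, Draq5-stained; gain in nuclear (agonist) or nuclear plus cytoplasmic (antagonist) fluorescence versus DMSO read by laser scanning cytometry.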

Assay [3] concerns the target Estrogen receptor (Homo sapiens) (UniProt P03372). Briefly: OT_ERa_GFPERaERE_0480: Odyssey Thera (OT) 8-hour HeLa Transcription Induction Assay for Estrogen Receptor (AID 2283381; active means hit-call score of the fitted dose curve at least 0.9, where 1 is the maximum; inactive means score below 0.9). The procedure, abridged:
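Fluorescence microscopy with high-content image analysis measures ERE-driven GFP induction in HeLa cells at 8 h post-dose. Increases fitted against DMSO baseline.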

Assay [4] has the same target. Briefly: OT_ERa_GFPERaERE_0120: Odyssey Thera (OT) 2-hour HeLa Transcription Induction Assay for Estrogen Receptor (AID 2283382). An outline of the steps: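 Fluorescence-microscopy images of the GFP-ERα/ERE reporter, scored by high-content image algorithms, give the readout. HeLa exposure lasted 2 h, and only signal increase over DMSO was fitted.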
Assay [5] concerns the target Retinoic acid receptor RXR-alpha (Homo sapiens) (UniProt P19793). Briefly: OT_NURR1_NURR1RXRa_0480: Odyssey Thera (OT) 8-hour HEK293T Protein Complementation Assay for Nurr1/retinoid X receptor (RXR) (AID 2283385). An outline of the steps:
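Interaction of Nurr1 with RXRα read as reconstituted reporter fluorescence in a HEK293T fragment-complementation system, 8 h post-treatment; increase over DMSO baseline analysed.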

For assay [6] the target is unchanged. Briefly: OT_NURR1_NURR1RXRa_1440: Odyssey Thera (OT) 24-hour HEK293T Protein Complementation Assay for Nurr1/retinoid X receptor (RXR) (AID 2283386). The procedure, abridged: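 Gain in fluorescence, fitted relative to DMSO, reflects Nurr1–RXRα association in HEK293T cells after 24 h dosing. Bait and prey are each linked to a reporter-protein fragment that reassembles on interaction.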

Assay [7] addresses Peroxisome proliferator-activated receptor gamma (Homo sapiens) (UniProt P37231). Briefly: OT_PPARg_PPARgSRC1_0480: Odyssey Thera (OT) 8-hour Protein-Complementation Assay for Peroxisome Proliferator-activated Receptor Gamma / SRC-1 Co-activator (AID 2283387).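 Further: nuclear to cytoplasmic split Venus YFP fluorescence ratio reporting PPARg SRC-1 interaction.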 An outline of the steps:
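HEK293T transiently transfected with PPARg and SRC-1 fused to Venus YFP fragments, compounds 8 h at 37C. Fixed, Draq5-stained cells imaged; nuclear/cytoplasmic 488 nm fluorescence ratio over at least 350 cells per image; gain fitted versus DMSO.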

Assay [8] has the same target. Briefly: OT_PPARg_PPARgSRC1_1440: Odyssey Thera (OT) 24-hour Protein-Complementation Assay for Peroxisome Proliferator-activated Receptor Gamma/ SRC-1 Co-activator (AID 2283388). The procedure, abridged: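 Readout: nuclear-to-cytoplasmic 488 nm fluorescence ratio, ≥350 cells per image, 8 images per well, after 24 h compound exposure of HEK293T expressing PPARg/SRC-1 split-YFP fusions. Activity fitted in positive direction against DMSO.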

Assay [9] can be described thus: CEETOX_H295R_11DCORT: CeeTox H295R High-throughput Steroidogenesis Assay for 11-Deoxycortisol (11DCORT) (AID 2283432; active means hit-call score of the fitted dose curve at least 0.9, where 1 is the maximum; inactive means score below 0.9;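 on AC50: 11-deoxycortisol secreted into the medium measured by LC-MS/MS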). The settings on record: actives raise or lower the signal. The procedure, abridged: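 H295R cells prestimulated 48 h with 10 uM forskolin, then exposed 48 h to chemical in 0.1% DMSO. 11-Deoxycortisol in medium quantified by HPLC-MS/MS after MTBE extraction; bidirectional fit versus DMSO. MTT viability read in same wells.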

The nature of assay [10]: CEETOX_H295R_OHPREG: CeeTox H295R High-throughput Steroidogenesis Assay for OH-Pregnenolone (OHPREG) (AID 2283434; active means hit-call score of the fitted dose curve at least 0.9, where 1 is the maximum; inactive means score below 0.9). As to conditions: actives raise or lower the signal. The procedure, abridged:
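H295R, 10 uM forskolin pre-stim 48 h; test chemical 48 h, 0.1% DMSO final. MTBE extraction, reverse-phase C18 HPLC-ESI+ MS/MS of medium. Gain/loss vs DMSO; viability by MTT in same wells.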

Assay [11] in a line: CEETOX_H295R_OHPROG: CeeTox H295R High-throughput Steroidogenesis Assay for OH-Progesterone (OHPROG) (AID 2283435; active means hit-call score of the fitted dose curve at least 0.9, where 1 is the maximum; inactive means score below 0.9;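 on AC50: 17alpha-hydroxyprogesterone secreted into medium measured by HPLC-MS/MS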). The settings on record: actives raise or lower the signal. The procedure, abridged:
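Medium steroid levels read by LC-MS/MS after 48 h chemical treatment (0.1% DMSO) of human adrenal H295R cells that had been forskolin-primed (10 uM, 48 h). Gain or loss fitted against DMSO; MTT cytotoxicity checked per well.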

The nature of assay [12]: CEETOX_H295R_ANDR: CeeTox H295R High-throughput Steroidogenesis Assay for Androstenedione (ANDR) (AID 2283436; active means hit-call score of the fitted dose curve at least 0.9, where 1 is the maximum; inactive means score below 0.9;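 further: human H295R adrenal cells exposed for 48 h with androstenedione measured in medium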). The settings on record: actives raise or lower the signal. An outline of the steps: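 48 h chemical exposure, H295R cells, DMEM/F12 + ITS+ and Nu-Serum. Medium androstenedione: MTBE extraction, C18 reverse-phase HPLC, ESI+ MS/MS. Fit bidirectional vs DMSO; MTT viability in same wells.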

Assay [13] can be described thus: CEETOX_H295R_CORTIC: CeeTox H295R High-throughput Steroidogenesis Assay for Corticosterone (CORTIC) (AID 2283437; active means hit-call score of the fitted dose curve at least 0.9, where 1 is the maximum; inactive means score below 0.9;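 further: corticosterone secreted into medium quantified by mass spectrometry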). As to conditions: actives raise or lower the signal. The procedure, abridged:
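48 h forskolin (10 uM) prestim, then 48 h chemical exposure, final DMSO 0.1%. Readout: corticosterone in medium by LC-MS/MS after MTBE extraction. Gain/loss fit vs DMSO; MTT viability in same wells.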

Assay [14] in a line: CEETOX_H295R_CORTISOL: CeeTox H295R High-throughput Steroidogenesis Assay for Cortisol (AID 2283438; active means hit-call score of the fitted dose curve at least 0.9, where 1 is the maximum; inactive means score below 0.9). The settings on record: actives raise or lower the signal. An outline of the steps:
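Cortisol measured by HPLC-MS/MS after MTBE extraction of medium from H295R cells exposed 48 h to chemical (0.1% DMSO), following 48 h prestimulation with 10 uM forskolin. Viability assessed by MTT in the same wells.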

The nature of assay [15]: CEETOX_H295R_DOC: CeeTox H295R High-throughput Steroidogenesis Assay for DOC (AID 2283439; active means hit-call score of the fitted dose curve at least 0.9, where 1 is the maximum; inactive means score below 0.9). As to conditions: actives raise or lower the signal. The procedure, abridged:
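11-Deoxycorticosterone quantified in medium by MTBE extraction and HPLC-MS/MS after 48 h chemical exposure (0.1% DMSO) of forskolin-primed (10 uM, 48 h) H295R cells. Same-well MTT viability; data fitted bidirectionally against DMSO.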

Assay [16] in a line: CEETOX_H295R_ESTRADIOL: CeeTox H295R High-throughput Steroidogenesis Assay for Estradiol (AID 2283440; active means hit-call score of the fitted dose curve at least 0.9, where 1 is the maximum; inactive means score below 0.9;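 further: estradiol secreted into medium quantified by LC-MS/MS after dansyl derivatisation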). The settings on record: actives raise or lower the signal. The procedure, abridged: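 H295R, 48 h forskolin (10 uM) prestim → 48 h compound, 0.1% DMSO final. Estradiol in medium: MTBE extraction, dansyl chloride derivatization, LC-MS/MS. Fit bidirectional vs DMSO baseline; MTT viability in same wells.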

A short description of assay [17]: CEETOX_H295R_ESTRONE: CeeTox H295R High-throughput Steroidogenesis Assay for Estrone (AID 2283441; active means hit-call score of the fitted dose curve at least 0.9, where 1 is the maximum; inactive means score below 0.9). As to conditions: actives raise or lower the signal. The procedure, abridged:
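Estrone secreted into medium quantified by LC-MS/MS after dansyl chloride derivatization, following 48 h chemical exposure (0.1% DMSO final) of forskolin-prestimulated (10 uM, 48 h) H295R cells; gain or loss fitted against DMSO; MTT viability in same wells.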

Assay [18] has as its target Bile acid receptor (Homo sapiens) (UniProt Q96RI1). Briefly: OT_FXR_FXRSRC1_0480: Odyssey Thera (OT) 8-hour HEK293T Protein-Complementation Assay for Farnesoid X receptor/SRC-1 Co-activator (AID 2283383). An outline of the steps: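 Binding of FXR to coactivator SRC-1 was read as fluorescence from a reconstituted split reporter in HEK293T cells, 8 h after chemical addition. Only increases in signal versus DMSO were fit.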

The target is the same in assay [19]. Briefly: OT_FXR_FXRSRC1_1440: Odyssey Thera (OT) 24-hour HEK293T Protein-Complementation Assay for Farnesoid X receptor/SRC-1 Co-activator (AID 2283384). The procedure, abridged:
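Protein-fragment complementation: FXR and SRC-1 fused to reporter fragments that reassemble on interaction, read by fluorescence intensity. Human HEK293T cells measured 24 h post-dose; positive-direction fit versus DMSO.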

Values joined by “and” are separate entries in the source; they are usually repeats but may differ in a detail not shown here. Identical values can stand only once. Results filed as inconclusive are left out. The source holds several records for some structures; these can differ, active in one and inactive in another. Active and inactive are the calls of the source. How the source made its calls, unless noted: active means hit-call score of the fitted dose curve at least 0.9, where 1 is the maximum; inconclusive means response in the unintended direction; inactive means score below 0.9.

Sequence of Peroxisome proliferator-activated receptor gamma (Homo sapiens) (P37231 whole entry, looked up, the tested form may be a part): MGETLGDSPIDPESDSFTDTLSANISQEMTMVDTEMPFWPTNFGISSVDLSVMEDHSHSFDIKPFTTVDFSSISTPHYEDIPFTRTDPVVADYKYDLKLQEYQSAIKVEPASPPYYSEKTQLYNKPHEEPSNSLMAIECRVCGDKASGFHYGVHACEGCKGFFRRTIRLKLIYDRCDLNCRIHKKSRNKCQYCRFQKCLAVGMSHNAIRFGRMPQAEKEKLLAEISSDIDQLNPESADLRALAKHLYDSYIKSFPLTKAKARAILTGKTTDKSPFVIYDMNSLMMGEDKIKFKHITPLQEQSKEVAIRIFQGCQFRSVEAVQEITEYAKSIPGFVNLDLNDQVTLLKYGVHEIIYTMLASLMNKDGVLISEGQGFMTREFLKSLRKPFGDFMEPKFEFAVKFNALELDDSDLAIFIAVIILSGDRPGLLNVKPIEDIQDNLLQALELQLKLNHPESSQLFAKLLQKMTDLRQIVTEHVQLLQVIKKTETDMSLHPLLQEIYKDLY
Sequence of Estrogen receptor beta (Homo sapiens) (Q92731 whole entry, looked up, the tested form may be a part): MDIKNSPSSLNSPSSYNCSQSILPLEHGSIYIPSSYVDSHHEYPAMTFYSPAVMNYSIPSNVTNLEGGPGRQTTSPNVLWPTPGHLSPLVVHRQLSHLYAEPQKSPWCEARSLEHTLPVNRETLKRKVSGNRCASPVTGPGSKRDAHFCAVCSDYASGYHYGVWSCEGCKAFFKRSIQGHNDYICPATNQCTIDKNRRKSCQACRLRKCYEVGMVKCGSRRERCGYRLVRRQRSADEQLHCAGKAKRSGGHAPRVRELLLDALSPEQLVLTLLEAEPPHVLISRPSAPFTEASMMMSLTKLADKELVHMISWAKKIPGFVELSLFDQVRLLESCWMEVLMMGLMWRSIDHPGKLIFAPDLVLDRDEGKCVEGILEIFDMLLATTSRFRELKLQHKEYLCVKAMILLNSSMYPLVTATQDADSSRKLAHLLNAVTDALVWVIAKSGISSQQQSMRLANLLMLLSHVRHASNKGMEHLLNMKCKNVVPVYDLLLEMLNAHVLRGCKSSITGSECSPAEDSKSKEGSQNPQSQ
Sequence of Estrogen receptor (Homo sapiens) (P03372 whole entry, looked up): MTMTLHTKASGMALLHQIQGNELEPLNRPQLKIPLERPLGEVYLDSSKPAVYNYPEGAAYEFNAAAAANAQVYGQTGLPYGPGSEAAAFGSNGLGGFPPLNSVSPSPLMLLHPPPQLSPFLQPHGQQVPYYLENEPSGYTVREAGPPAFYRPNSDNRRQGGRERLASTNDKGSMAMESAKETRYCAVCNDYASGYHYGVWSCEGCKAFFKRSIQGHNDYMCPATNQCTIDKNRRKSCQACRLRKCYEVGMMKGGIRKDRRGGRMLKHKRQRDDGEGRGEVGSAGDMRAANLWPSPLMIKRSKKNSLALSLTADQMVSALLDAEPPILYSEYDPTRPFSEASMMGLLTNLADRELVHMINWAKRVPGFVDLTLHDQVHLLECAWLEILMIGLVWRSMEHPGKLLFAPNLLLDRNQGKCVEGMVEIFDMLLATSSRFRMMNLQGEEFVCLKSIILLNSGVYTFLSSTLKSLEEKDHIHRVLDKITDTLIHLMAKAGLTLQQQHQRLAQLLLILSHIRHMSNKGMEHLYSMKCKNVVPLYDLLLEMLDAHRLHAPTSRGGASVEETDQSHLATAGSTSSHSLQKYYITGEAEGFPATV
Sequence of Bile acid receptor (Homo sapiens) (Q96RI1 whole entry, looked up): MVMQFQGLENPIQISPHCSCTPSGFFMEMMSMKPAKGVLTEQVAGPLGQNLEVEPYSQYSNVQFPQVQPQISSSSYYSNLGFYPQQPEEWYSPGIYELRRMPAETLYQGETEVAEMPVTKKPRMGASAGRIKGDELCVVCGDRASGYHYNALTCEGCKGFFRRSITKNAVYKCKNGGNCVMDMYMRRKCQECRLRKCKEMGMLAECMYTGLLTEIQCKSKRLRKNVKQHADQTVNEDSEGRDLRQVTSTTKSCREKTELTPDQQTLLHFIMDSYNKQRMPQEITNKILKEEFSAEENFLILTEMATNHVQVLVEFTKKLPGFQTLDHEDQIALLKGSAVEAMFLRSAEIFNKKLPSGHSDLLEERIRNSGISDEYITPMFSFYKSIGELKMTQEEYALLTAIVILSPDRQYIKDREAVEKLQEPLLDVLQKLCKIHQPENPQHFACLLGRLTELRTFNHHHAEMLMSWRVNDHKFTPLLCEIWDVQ
Sequence of Retinoic acid receptor RXR-alpha (Homo sapiens) (P19793 whole entry, looked up, the tested form may be a part): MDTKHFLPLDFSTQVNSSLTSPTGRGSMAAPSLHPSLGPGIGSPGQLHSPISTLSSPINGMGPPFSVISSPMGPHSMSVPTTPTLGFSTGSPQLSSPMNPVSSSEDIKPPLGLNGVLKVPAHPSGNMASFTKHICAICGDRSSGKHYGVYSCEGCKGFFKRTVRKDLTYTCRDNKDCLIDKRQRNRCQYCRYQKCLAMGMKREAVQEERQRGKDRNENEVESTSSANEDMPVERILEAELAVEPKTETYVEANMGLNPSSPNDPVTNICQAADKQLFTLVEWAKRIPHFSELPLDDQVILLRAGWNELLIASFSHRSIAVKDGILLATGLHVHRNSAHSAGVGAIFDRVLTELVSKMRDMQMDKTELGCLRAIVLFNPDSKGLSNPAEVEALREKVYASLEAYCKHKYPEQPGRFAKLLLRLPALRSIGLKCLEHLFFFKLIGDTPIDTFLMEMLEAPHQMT
Sequence of Agonist Androgen Response Element (ARE), AR (gene 367) (P10275 whole entry, looked up): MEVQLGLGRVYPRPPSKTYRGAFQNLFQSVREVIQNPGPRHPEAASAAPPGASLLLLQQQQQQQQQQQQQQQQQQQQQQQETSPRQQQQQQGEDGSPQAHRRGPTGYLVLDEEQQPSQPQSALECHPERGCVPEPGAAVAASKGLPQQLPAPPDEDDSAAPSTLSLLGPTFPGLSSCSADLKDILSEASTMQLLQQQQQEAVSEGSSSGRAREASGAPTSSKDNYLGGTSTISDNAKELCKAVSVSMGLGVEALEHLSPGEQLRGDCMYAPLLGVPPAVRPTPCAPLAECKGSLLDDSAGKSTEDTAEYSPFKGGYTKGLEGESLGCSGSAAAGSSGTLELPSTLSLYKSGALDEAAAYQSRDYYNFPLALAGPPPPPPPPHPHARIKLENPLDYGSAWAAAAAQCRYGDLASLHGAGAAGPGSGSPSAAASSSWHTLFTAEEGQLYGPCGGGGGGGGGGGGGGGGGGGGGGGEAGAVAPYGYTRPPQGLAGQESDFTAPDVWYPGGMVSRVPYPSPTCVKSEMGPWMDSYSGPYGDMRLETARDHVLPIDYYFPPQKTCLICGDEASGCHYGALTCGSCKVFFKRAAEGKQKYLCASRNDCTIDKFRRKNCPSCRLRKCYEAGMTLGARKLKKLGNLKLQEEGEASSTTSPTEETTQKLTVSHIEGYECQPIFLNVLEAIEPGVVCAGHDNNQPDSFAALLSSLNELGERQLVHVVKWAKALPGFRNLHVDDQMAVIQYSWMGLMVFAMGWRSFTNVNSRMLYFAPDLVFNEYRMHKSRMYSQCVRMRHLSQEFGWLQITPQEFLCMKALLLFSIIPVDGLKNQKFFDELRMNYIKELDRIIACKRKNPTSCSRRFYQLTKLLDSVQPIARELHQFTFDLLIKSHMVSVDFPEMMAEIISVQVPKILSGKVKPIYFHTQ

On to `Cc1ccc(N)cc1O`, for which the compound was called inactive in [1], in assay [2], in assay [3], in [4], in [5] and in assay [6]. The outcome in assay [7], in assay [8], in assay [9], in [10], in [12] and in [13] was inactive. The compound was called inactive in assay [14], in assay [15] and in [17]. In addition, the AC50 (commonly the concentration giving half of the maximal activity seen) in assay [6] was 50 µM (active); in [11], 39.8 µM (active); in [16] it was 40.9 µM (active).

Regarding `CCn1nc(Cc2ccccc2)cc1C1CCN(C[C@H]2C[C@H](N(C)[C@@H](C(=O)O)C(C)C)C[C@@H]2c2cccc(F)c2)CC1`, the call in [2], in [3], in [4], in [5], in assay [6] and in [7] was inactive. In addition, the compound was called inactive in assay [8].

For `COC(=O)c1ccccc1O`, the result in assay [2], in assay [3], in [4] and in [5] was inactive.

Take `COCCOc1cc2cc(C(=O)NC3CCN(C(C)C)CC3)n(CC(=O)Nc3ccc(Cl)cn3)c2cn1`: the AC50 in [2] was 58 µM (active). For the same compound, the outcome in [5] and in [6] was inactive.

As for `CCc1cc(SCc2sc(-c3ccc(C(F)(F)F)cc3)nc2CN2CCN(c3ccc(OC)cc3)CC2)ccc1OCC(=O)O`, the result in [2] and in assay [18] was inactive. The AC50 in assay [19] is 12 µM (active); in assay [7], 345 nM (active) and 1.09 µM (active); in assay [8] it was 723 nM (active) and 1.02 µM (active).

As for `C1=CCCC=CCCC=CCC1`, the call in [2], in [18], in assay [19], in assay [5], in assay [6] and in assay [7] was inactive. Further, in assay [8], the compound was called inactive.

Regarding `CC/C(=C\C(=N/O)C(N)=O)C(C)[N+](=O)[O-]` (stereo not drawn), the result in [2], in assay [3], in assay [4], in [6], in assay [7] and in assay [8] was inactive. Further, the AC50 in assay [5] is 31.6 µM (active).

Take `O=C1CCCCCN1`: the compound was classed as inactive in assay [2], in [18], in assay [19], in assay [7] and in assay [8].

For `CCCCCCCCO`, the result in [2], in assay [3], in assay [4], in [6], in [7] and in assay [8] was inactive. For the same compound, the call in assay [9], in assay [11], in assay [14], in assay [15] and in assay [17] was inactive.

For the compound `Cc1c(-c2cccnc2)c2ccccc2n1CCCCC(=O)O`, the call in [2], in assay [18], in [19], in [5], in assay [7] and in [8] was inactive. The call in assay [10] and in [11] was inactive.

`CCOCCOCCOCCO`: the result in assay [2], in [19], in [5], in [6], in assay [7] and in assay [8] was inactive.

`Cc1[nH]cnc1C[C@H]1CCc2c(C)c3ccccc3n2C1=O`: the compound was classed as inactive in assay [2] and in assay [5].

For `CCC(C)(C)C(=O)O[C@H]1C[C@@H](C)C=C2C=C[C@H](C)[C@H](CC[C@@H]3C[C@@H](O)CC(=O)O3)[C@H]21`, the call in assay [2], in assay [3], in [4], in assay [5], in assay [6] and in assay [7] was inactive. The outcome in assay [8], in assay [10], in [13], in assay [14], in assay [16] and in [17] was inactive. Further, the half-maximal activity concentration (AC50) was 0.338 µM (active) in [9], 0.809 µM (active) in assay [11] and 0.581 µM (active) in assay [15].
